Assay [1] is described as follows: Viability qHTS for spleen associated tyrosine kinase inhibitor (SYKi) drug resistant MV4-11 cells (AID 1963824). Further: nearly all actives have a fitted effect of over 35% in size. The essentials:
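SYK inhibitor-resistant MV4-11 AML cells, 500 per well, added to predispensed compounds and incubated 72 hr at 37 C, 5% CO2. Viability measured by CellTiter-Glo luminescence after 10 min at room temperature.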

Assay [2] can be described thus: Cellular viability qHTS for adrenocortical cancer (ACC) cell line SW-13 (AID 1963989). Further: nearly all actives have a fitted effect of over 65% in size.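 On activity (max response): cells grown in serum-free medium with ITS supplement; on the % scale 0 is the no-effect control and ±100 the full control effect.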 The conditions noted are these: SW-13 ACC cells viability, CellTiter-Glo, 48 h; activity (max response): stronger effect = lower value. In short, it runs like this: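 Compound titrations (up to 46 uM final, in DMSO) were applied to SW-13 cells for 48 h at 37C/5% CO2. Reading used CellTiter-Glo after 20 min at room temperature; fitted curves yielded IC50 and efficacy.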
A general note: qHTS replaces the single test concentration by a dilution series.

Assay [3] can be described thus: Cellular viability qHTS for adrenocortical cancer (ACC) cell line NCI-H295R (AID 1963990). Further: nearly all actives have a fitted effect of over 60% in size.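 On activity change, negative = viability loss: 0% = DMSO only wells and -100% = full killing with cytotoxic reference compound.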 The essentials:
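Readout: CellTiter-Glo luminescence, 20 min RT. Exposure: 48 h, 37C/5% CO2. Cells: NCI-H295R, ITS-DMEM serum-free. Range: up to 46 uM. Analysis: 4PL fit, IC50 plus efficacy.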

Where “and” joins values, the source holds several entries; their conditions need not be identical. Equal entries are not always repeated. Results filed as inconclusive are left out. Values without a mark were called inactive. Calls of active or inactive are those of the source. The call rests on the fitted dose curve; in most records, active means well fitted curve in the direction sought with a large enough effect; inconclusive means small, poorly fitted or top-dose-only effect, or another doubt; inactive means no such curve, though single readings can be large; an effect the other way counts as inactive or inconclusive.
Potency means the concentration at half of the fitted maximal effect.

Consider `CCCCCCCCCCCCCC[N+](C)(C)C`, for which the Potency was 1.33 µM (active) in assay [1] and 4.61 µM (active) in assay [2].
In the case of `CC(=O)O[C@]1(C(C)=O)CC[C@H]2[C@@H]3C=C(Cl)C4=CC(=O)CC[C@]4(C)[C@H]3CC[C@@]21C`, the Potency in assay [1] was 11.9 µM (active). Moreover, the activity (max response) in assay [2] is -0.809%. In assay [3], the Potency entry is “inactive”.
With `OC[C@H]1O[C@@H](n2cnc3c(=S)nc[nH]c32)[C@H](O)[C@@H]1O`, the Potency is 1.19 µM (active) in assay [1], 9.2 µM (active) in assay [2] and 2.31 µM (active) in assay [3].
Regarding `CC/C(=C(\c1ccccc1)c1ccc(OCCN(C)C)cc1)c1ccccc1`, the Potency is 10.8 µM (active) and 18.8 µM (active) in assay [1]; 6.31 µM (active) in assay [2]; 11.2 µM (active) and 16.4 µM (active) in assay [3].
Take `O=c1ncccn1[C@@H]1O[C@H](CO)[C@@H](O)[C@H]1O`: in assay [1], the Potency was 16.6 µM (active). Besides, in assay [2], the activity (max response) is -5.69%. In addition, the Potency entry in assay [3] was “inactive”.
With `O=C(CS(=O)Cc1ccco1)NC/C=C\COc1cc(CN2CCCCC2)ccn1` (stereo unspecified), the Potency entry in assay [1] and in assay [3] was “inactive” in each case. In assay [2], the activity (max response) is 2.9%.
Consider `CC(=O)CC/C=C(\C)CC/C=C(\C)CC/C=C(\C)CCC=C(C)C`, for which the Potency entry in assay [1] and in assay [3] was “inactive” throughout. Besides, the activity (max response) in assay [2] is 9.79%.
In the case of `Oc1ccc(Cl)cc1Cc1cc(Cl)ccc1O`, the Potency was 11.9 µM (active) in assay [1], 5.17 µM (active) in assay [2] and 5.17 µM (active) in assay [3].
Regarding `CCN(c1cc(-c2ccc(CN3CCOCC3)cc2)cc(C(=O)NCc2c(C)cc(C)[nH]c2=O)c1C)C1CCOCC1`, in assay [1], the Potency was 20.6 µM (active). For the same compound, in assay [2], the activity (max response) is -2.62%. Further, in assay [3], the Potency entry is “inactive”.
Taken in the same sequence, the figures for `CC(C)n1ncnc1-c1cn2c(n1)-c1ccc(O[C@@H](C)C(N)=O)cc1OCC2` were 4.68 µM (active), -4.9% and 0.631 µM (active).
Taken in the same sequence, the figures for `COc1ccc(/C=N/NC(=O)c2ccncc2)cc1OC` were “inactive”, -2.5% and “inactive”.
Consider `CCOc1ccc(Cc2cc([C@@H]3O[C@H](CO)[C@@H](O)[C@H](O)[C@H]3O)ccc2Cl)cc1`, for which, in assay [1], the Potency is 18.6 µM (active). For the same compound, the activity (max response) in assay [2] was -2.91%. The Potency entry in assay [3] is “inactive”.
Consider `C[C@@H](C1=C(CCN(C)C)Cc2ccccc21)c1ccccn1`, for which the Potency entry in assay [1] and in assay [3] was “inactive” each time. Also, the activity (max response) in assay [2] is -0.59%.
In the case of `CS(=O)(=O)c1ccc(-c2nnc(/C=C/c3nnc(-c4ccc(C#N)cc4)o3)n2-c2ccccc2Cl)nc1`, the Potency in assay [1] was 14.8 µM (active). Also, in assay [2], the activity (max response) was -6.81%. The Potency entry in assay [3] was “inactive”.
The like results for `CC(CSC(=O)c1ccccc1)C(=O)N1C[C@@H](Sc2ccccc2)C[C@H]1C(=O)O` (stereo partly specified) were, in that order, “inactive”, -2.01% and “inactive”.
For `c1cc(Nc2cc(C3CC3)[nH]n2)nc(Nc2ccc3nc[nH]c3c2)n1`, the Potency in assay [1] is 0.0184 µM (active); in assay [2], 0.224 µM (active); in assay [3] it was 8.91 µM (active).
For `CC(=O)N[C@@H](CC(C)C)C(=O)O`, the Potency entry in assay [1] and in assay [3] was “inactive” throughout. The activity (max response) in assay [2] is 7.87%.
Take `Cc1onc(-c2c(Cl)cccc2Cl)c1C(=O)N[C@@H]1C(=O)N2[C@@H]1SC(C)(C)[C@@H]2C(=O)O`: the Potency entry in assay [1] and in assay [3] was “inactive” in each case. Besides, the activity (max response) in assay [2] was 1.28%.
For the compound `CC1CCc2c(N3CCC(O)CC3)c(F)cc3c(=O)c(C(=O)O)cn1c23` (stereo unspecified), the Potency result in assay [1] and in assay [3] was “inactive” throughout. In addition, in assay [2], the activity (max response) was -4.15%.
On to `CCOC(=O)O[C@]1(C(=O)OCCl)CC[C@H]2[C@@H]3CCC4=CC(=O)C=C[C@]4(C)[C@H]3[C@@H](O)C[C@@]21C`, for which the Potency result in assay [1] and in assay [3] was “inactive” each time. The activity (max response) in assay [2] is 8.33% and -8.79%.
On to `Cc1cc(C)c2c(c1)[C@@H](N(Cc1cc(C(F)(F)F)cc(C(F)(F)F)c1)c1nnn(C)n1)CCCN2CC1CCC(C(=O)O)CC1` (stereo partly specified), for which, in assay [1], the Potency was 18.6 µM (active). Besides, the activity (max response) in assay [2] was -23.9%. Also, the Potency entry in assay [3] is “inactive”.
As to `COc1cc2c(cc1OC)CN(CCc1ccc(-n3nnc(-c4cc(OC)c(OC)cc4NC(=O)c4cc(=O)c5ccccc5o4)n3)cc1)CC2`, the viability, % of control in assay [1] was 98% [at 0.588 µM]. Moreover, the activity (max response) in assay [2] was -2.39%. Also, in assay [3], the activity change, negative = viability loss is -5.76% [at 0.587 µM].
For the compound `COc1ccc2cc(C=O)ccc2c1`, the Potency result in assay [1] and in assay [3] was “inactive” throughout. The activity (max response) in assay [2] was 8.85%.
Turning to `CCc1c(C(=O)NNC(=O)[C@@H](O)c2cc(F)cc(F)c2)ccc(O)c1C`, the Potency in assay [1] is 9.2 µM (active). Besides, the activity (max response) in assay [2] is -4.91%. Moreover, in assay [3], the Potency result is “inactive”.
Consider `Cc1c(-c2c(-c3ccc(F)o3)sc3ncnc(O[C@@H](Cc4ccccc4OCc4ccnn4CC(F)(F)F)C(=O)O)c23)ccc(OCCN2CCN(C)CC2)c1Cl`, for which the Potency is 0.0132 µM (active) in assay [1], 0.199 µM (active) in assay [2] and 1.58 µM (active) in assay [3].
For `C#C[C@]1(O)CC[C@H]2[C@@H]3CCC4=CC(=O)CC[C@@H]4[C@H]3CC[C@@]21CC`, in assay [1], the Potency is 9.34 µM (active). Besides, the activity (max response) in assay [2] was -2.48% and -7.29%. The Potency entry in assay [3] was “inactive”.
Turning to `CC(C)C(C)(C)C(C)(C)C(C)(C)S`, in assay [1], the Potency is 5.45 µM (active). Also, the activity (max response) in assay [2] is 7.64%. For the same compound, the Potency entry in assay [3] was “inactive”.
Taken in the same sequence, the figures for `Cc1cc(OI)c(C(C)C)cc1-c1cc(C(C)C)c(OI)cc1C` were “inactive”, 11.4% and “inactive”.
Turning to `Cc1ccc(Sc2ccccc2N2CCNCC2)c(C)c1`, the Potency in assay [1] is 4.68 µM (active); in assay [2], 25.1 µM (active); in assay [3], 3.55 µM (active).
